# System: VDR:RXRa (NR concentration 270 nM, RXRa partner concentration 90 nM)
# Test: PBM binding z-score (relative to random genomic background probes); higher = stronger binding; sequences stand for … in GC…GCGATTGACAGCGTAGAATGAAGG
# Procedure: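 Protein-binding microarray (Agilent 4x180K custom design, double-stranded 60-nt probes: 5' GC cap, 34-nt variable region, 24-nt constant primer region; full probe sequence given). Purified or IVT nuclear receptor:RXRα heterodimers (3:1 NR:RXRα, mostly 270:90 nM) or homodimers were incubated for 1 h in PBS with 2% milk and no ligand, then detected with Alexa488 antibodies. Fluorescence from o1-orientation probes (~5 replicates averaged) was converted to z-scores against 500 random hg19 background probes. Variable regions are seed direct-repeat (DR0–DR5) sites, all their single-nucleotide variants and half-site ablations.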
row,Sequence,PBM binding z-score
1,CGAACGAGGGCACGAGTTGATAGCAAATGCCGAT,1.97
2,CGTCCAAGGTCATCAGGTCAGTGAAAGCGACGTG,5.43
3,CGTCCAAGGTCATCGGAGGTCAGTGAAGACAGAT,7.04
4,ATCGAAAGGTCGAGGTTAGTATAGAGAAAGGGAA,2.75
5,TTACCAAGGTGTAAGGTCGTTGATGCACGCCTTG,1.08
6,TCTCGGAGGACACGAAAGATCAGAGCTCGACATC,0.0612
7,TCTCGGAGGACACGCAAGGTCAGAGCTCGACATC,2.45
8,CCAGACAGGTGAGAGGGTAACTCAGCCTCGATTA,-0.0785
9,ACTAGCAGTCCAAGGGTCACTCAAGATTAGTCCG,2.86
10,AATACAGGGTCATCGTAGGCCAGAGTGCGCACAG,5.15
11,TCATATAGTTAAATGCTAGGTGAAAGTCCGATCT,0.952
12,ACTAGTAGGCCAAGTTTGGGTCACTCAAACAAAG,0.967
13,TCATATAGGTAAATACTAGGTGAAAGTCCGATCT,1.19
14,CGTCCAAGGTCAAAGGGCAGTGAAGAGATGACGG,4.65
15,ACTAGTTAGTCAGCTGAGGTCACACACAATTCGG,4.19
16,ATCTCTCGGTAAAGTTCAGTGAAAGATCGATAGA,1.1
17,TCTGGTAGATCAAGCAGGTTAAGAAAGCCTGAGT,0.122
18,CCAGACAGGTGAAAGGTGACTCAGTCTGGTACGC,1.3
19,GGAACGAGGGCAATGTTGATAGCATCTGTCGACG,0.402
20,CGTCAAAGTTAAACTAAGGTAACGTAAAGCACGC,0.371

row,Sequence,PBM binding z-score
1,CGAACTAGGTCGTTGACAGGACAGTGAATAGTAA,0.71
2,TCTTGTAGATCAATAGAGGTTAAGAATGTGCGCT,1.27
3,AGAATGAGGTTACCAAAGATCGGGGAAACGCTTG,1.3
4,GCTAGCAGGCCATTTGGCTCACTCAATGACGGGC,-0.942
5,CCGACTGGGGCACAAGGTTACCATAAGCCAGCCC,0.209
6,ACTTTCGGGTCAACGAGGTTATAGCACGCGTATA,7.85
7,ATCGAAAGGTCGAGGTGAATATAGAGAAAGGGAA,2.45
8,GCTTTTAGTTGAAAGGGCAACCGAATGATTCTCG,0.313
9,CAGGCTAGGTCAGGGCCAGTATAGGAGGAACGTT,0.258
10,ATCTCTAAGTAAGACTCAGTTCAGTGAAGAACGC,0.712
11,CAAACTAGGGCACAGAGGTCAAAGTCCGTGCGTA,6.64
12,AGTCAAAGTTCATCTCGGTAACGTAAGATATGCT,4.8
13,TCTGCTAGGTCAACGATGGACAGCTAATCTGCTA,1.21
14,CCAGACAGGTGAAAGGTAACTGAGTCTGGTACGC,0.972
15,CCTGCTAGGTCACTGGTCAGCTAAAGCAGCTCGC,1.39
16,TCATATAGTTAAAGGTGAAAGTCGAACGATATGA,1.2
17,AATACAGGGTCACTAGGCCTGAGTAGGTACGAAT,3.84
18,ATATGTAGGTTAAGGGTCATTAAGGTTGGTTCGC,6.19
19,CCAACTAGGTCAAGGTCAAAGTCGGTTTGTGCCA,5.14
20,ATAAGTAGGTTAAGGGTCATTCAGGTTGGTTCGC,5.89
